Where “and” joins values, the source holds several entries; their conditions need not be identical. Equal values may be shown once. Results filed as inconclusive are left out. Some compounds were tested as several samples or in several runs, with calls that do not always agree. Calls of active or inactive are those of the source. Unless noted, calls come from the whole dose curve; as a rule, active = well fitted curve in the direction sought with a large enough effect; inconclusive = small, poorly fitted or top-dose-only effect, or another doubt; inactive = no such curve, though single readings can be large; an effect the other way counts as inactive or inconclusive.

The text below walks through data of PubChem BioAssay (NCATS).

Assay [1] has as its target Protein phosphatase 1D (Homo sapiens) (UniProt O15297). Kind of assay: RapidFire Mass Spectrometry qHTS Assay for Modulators of WT P53-Induced Phosphatase 1 (WIP1) (AID 1347424).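 Note: amount of dephosphorylated VEPPL-S-QETFS peptide product formed by WIP1; series mostly up to about 63 µM; plate controls were DMSO wells for no effect and GSK830371 inhibitor control at 10 µM for full effect.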 Summed up: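 10 nM WIP1 preincubated with compounds 1 hr at room temperature in pH 7.5 Tris buffer with 30 mM MgCl2, 1 mM TCEP; 2 uM VEPPL-pS-QETFS phosphopeptide for 5 min, formic acid quench; dephosphorylated product quantified by RapidFire MS against labelled standard.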
(In general: In qHTS, concentration-response curves come from the screen itself.)

Assay [2] has the same target. Kind of assay: Rhodamine-PBP qHTS Assay for Modulators of WT P53-Induced Phosphatase 1 (WIP1) (AID 1347425). Note: % of control where 0% means no effect. An outline of the steps: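 5 nM WIP1 + 10 uM Rh-PBP, 50 mM Tris pH 7.5, 30 mM MgCl2, 1 mM TCEP, 0.1 mM EGTA, BSA; cpds pinned, 1 hr RT; + 10 uM phosphopeptide; fluorescence 1-min reads x 11 min; delta = f1 - f0.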
The nature of assay [3]: Primary qHTS for inhibitors of La Crosse Virus (LACV) - induced cell death in SH-SY5Y cells (AID 1508616). Note: potency is the fitted concentration of half-maximal effect. Summed up: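 Protection against LACV-induced cell death is scored in SH-SY5Y cells exposed to compounds and virus (0.01 MOI) for 6 days. Data normalized to virus-infected DMSO wells and virus-free DMSO wells.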
For assay [4], the target named is Calcium and integrin-binding protein 1 (Homo sapiens) (UniProt Q99828). Kind of assay: Primary qHTS for Identification of Calcium Integrin Binding Protein 1 (CIB1) Competitor (AID 1508620).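 Note: GST tagged CIB1 binding a fluorescein labelled alphaIIb integrin peptide tracer; top concentration of the series differs between compounds; % is set by controls: 0 for no effect and ±100 for the full control effect.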 An outline of the steps:
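Fluorescence polarization competition: GST-tagged CIB1 (1 uM final) preincubated with compound 15 min at room temperature, then FITC-labelled alphaIIb peptide (100 nM final) added. After 15 min at room temperature, polarization read at Ex 480/Em 540.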

A short description of assay [5]: Primary qHTS for inhibitors of SARS-S pseudo-typed particle cell entry (AID 1479145; calls by dose curve; note: nearly all actives have a fitted effect of over 45% in size; note: potency is the fitted concentration of half-maximal effect).
A short description of assay [6]: Primary qHTS for Huh7 cytotoxicity: counterscreen for inhibitors of MERS-S pseudotyped particle cell entry (AID 1479147; calls by dose curve).
Assay [7] is described as follows: Primary qHTS for inhibitors of MERS-S pseudo-typed particle cell entry (AID 1479149; calls by dose curve; note: nearly all actives have a fitted effect of over 60% in size; note: potency is the fitted concentration of half-maximal effect).
Assay [8] can be described thus: Primary qHTS for Vero E6 cytotoxicity: counterscreen for inhibitors of SARS-S pseudo-typed particle cell entry (AID 1479150; calls by dose curve).
Assay [9] in a line: Cell Viability qHTS for small molecule stabilizers of the endoplasmic reticulum resident proteome (AID 1508629).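 For max response: human SH-SY5Y neuroblastoma cells carrying the GLuc-SERCaMP reporter; % is set by controls: 0 for no effect and ±100 for the full control effect.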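 Note: compound exposure about 46 h in total before the viability read.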 Note: potency is the fitted concentration of half-maximal effect. The note with it: cell viability counter-screen, 100 nM thapsigargin for final 4 h.
Assay [10] can be described thus: Primary qHTS for small molecule stabilizers of the endoplasmic reticulum resident proteome: Secreted ER Calcium Modulated Protein (SERCaMP) assay (AID 1508630). Note: % is set by controls: 0 for no effect and ±100 for the full control effect. Summed up: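 GLuc-SERCaMP-expressing SH-SY5Y cells, pretreated 16 h with compound, are challenged with thapsigargin to empty ER calcium stores; after 4 h, coelenterazine is added directly to the medium and luminescence is imaged.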

A short description of assay [11]: qHTS to identify inhibitors of the type 1 interferon - major histocompatibility complex class I in skeletal muscle: primary screen against the NCATS Mechanism Interrogation Plate v5.0 (MIPE) Libary (AID 1347411).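 Note: plate controls were vehicle for no effect and reference inhibitor for full effect; nearly all actives have a fitted effect of over 65% in size.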 An outline of the steps:
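Luminescence from HiBiT-tagged endogenous HLA-B*08:01 served as the MHC class I read-out. CRISPR-engineered C25cl48 human myoblasts received 4.0 ng/ml IFN-beta plus compound for 24 hrs, with an 11-point, 1:3 series topping at 46 uM final.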

Assay [12] deals with Calcium and integrin-binding protein 1 (Homo sapiens) (UniProt Q99828). Kind of assay: Validation qHTS for Identification of Calcium Integrin Binding protein 1 (CIB1) Competitor (AID 1508618). Note: % is set by controls: 0 for no effect and ±100 for the full control effect. An outline of the steps:
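Displacement of FITC-alphaIIb peptide (100 nM) from CIB1-GST (1 uM) is monitored by polarization in quantitative HTS format; buffer carries 5 mM CaCl2 and 125 mM NaCl at pH 7.4, incubations are at room temperature.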

A short description of assay [13]: Confirmatory qHTS for VERO E6 Cytotoxicity Assay: Counterscreen for SARS-CoV-2 CPE Assay (AID 1508605; calls by dose curve; note: series mostly up to about 20 µM; % is set by controls: 0 for no effect and ±100 for the full control effect; nearly all actives have a fitted effect of over 60% in size).
Assay [14] in a line: Counterscreen qHTS for small molecule stabilizers of the endoplasmic reticulum resident proteome: GLuc-NoTag assay (AID 1508627).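 Note: SH-SY5Y cells given compound then 100 nM thapsigargin to empty ER calcium; series mostly up to about 76 µM; 0% = thapsigargin alone and -100% = DMSO vehicle control.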 Summed up: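 SH-SY5Y cells stably expressing constitutively secreted GLuc without SERCaMP tag, exposed to compound for 19 hr, then to 100 nM thapsigargin for 4 hr at 37C. Medium luciferase was read by coelenterazine luminescence without lysis.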
Assay [15] in a line: Confirmatory qHTS for small molecule stabilizers of the endoplasmic reticulum resident proteome: Secreted ER Calcium Modulated Protein (SERCaMP) assay (AID 1508628). Note: series mostly up to about 76 µM; % is set by controls: 0 for no effect and ±100 for the full control effect; nearly all actives have a fitted effect of over 40% in size. An outline of the steps:
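SH-SY5Y cells stably expressing GLuc-SERCaMP, treated 16 h with compound (primary 1.53, 7.67, 38.3 uM; confirmation 11 concentrations, up to 76.6 uM), then 100 nM thapsigargin for 4 h. Secreted Gaussia luciferase in medium read by coelenterazine luminescence.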

Chain of Protein phosphatase 1D (Homo sapiens) (O15297 whole entry, looked up): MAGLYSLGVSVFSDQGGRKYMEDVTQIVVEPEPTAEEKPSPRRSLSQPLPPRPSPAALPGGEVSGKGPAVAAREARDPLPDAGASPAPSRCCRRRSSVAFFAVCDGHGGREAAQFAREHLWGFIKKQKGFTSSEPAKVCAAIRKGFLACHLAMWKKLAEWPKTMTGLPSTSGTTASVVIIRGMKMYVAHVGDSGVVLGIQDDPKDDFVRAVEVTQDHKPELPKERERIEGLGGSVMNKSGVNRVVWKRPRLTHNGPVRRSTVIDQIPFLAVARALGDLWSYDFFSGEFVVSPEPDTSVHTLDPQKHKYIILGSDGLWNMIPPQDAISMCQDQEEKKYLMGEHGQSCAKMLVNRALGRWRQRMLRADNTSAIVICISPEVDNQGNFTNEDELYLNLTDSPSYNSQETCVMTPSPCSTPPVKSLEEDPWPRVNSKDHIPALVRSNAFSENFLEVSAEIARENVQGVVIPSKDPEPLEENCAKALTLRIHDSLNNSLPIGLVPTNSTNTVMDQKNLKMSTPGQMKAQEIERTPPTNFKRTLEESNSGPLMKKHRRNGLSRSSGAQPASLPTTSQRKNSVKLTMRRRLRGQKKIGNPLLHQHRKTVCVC
Chain of Calcium and integrin-binding protein 1 (Homo sapiens) (Q99828 whole entry, looked up): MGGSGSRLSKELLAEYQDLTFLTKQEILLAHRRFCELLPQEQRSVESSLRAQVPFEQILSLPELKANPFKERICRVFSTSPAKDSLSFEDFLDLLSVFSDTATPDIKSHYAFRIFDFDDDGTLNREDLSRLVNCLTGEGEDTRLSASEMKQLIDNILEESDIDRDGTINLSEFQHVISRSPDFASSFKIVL

On to `CC(C)(N)Cc1ccc(Cl)cc1`, for which the Potency result in assay [1], in assay [3] and in [4] was “inactive” each time. Also, in assay [2], the call was inactive.

Regarding `Oc1cccc2cccnc12`, the Potency entry in [1], in [5], in assay [6], in assay [8], in assay [3] and in assay [4] was “inactive” throughout. In addition, the compound was classed as inactive in assay [2] and in assay [10]. In addition, the Potency result in assay [7] was “inactive and 3.55 µM (active)”; in assay [9] it was 20 µM (active).

Regarding `C#CCN(C)[C@H](C)Cc1ccccc1`, the Potency result in assay [11], in [5], in assay [6], in assay [7], in assay [8] and in [3] was “inactive” each time. In addition, in assay [4], the Potency entry is “inactive”. For the same compound, the call in [2] and in [10] was inactive.

Regarding `C#CCOC(C(=O)OCCN(C)C)(c1ccccc1)c1ccccc1`, the Potency entry in [1], in assay [3] and in assay [4] was “inactive” in each case. For the same compound, the compound was called inactive in assay [2] and in assay [10].

For the compound `C=C1C[C@@H]2[C@H](CC[C@]3(C)C(=O)CC[C@@H]23)[C@@]2(C)C=CC(=O)C=C12`, the Potency result in [1], in assay [6], in assay [7], in assay [8], in assay [3] and in assay [4] was “inactive” throughout. Also, the compound was called inactive in assay [2].

`N[C@@H]1C[C@H]1c1ccccc1`: the Potency entry in [11], in assay [5], in [6], in assay [7], in assay [8] and in assay [3] was “inactive” each time. Besides, the Potency result in assay [4] is “inactive”. In addition, the compound was classed as inactive in [2] and in assay [10].

Regarding `CCN(CC)C(=O)N[C@@H]1C=C2c3cccc4[nH]cc(c34)C[C@@H]2N(C)C1`, the Potency entry in [1], in [5], in [6], in assay [7] and in [8] was “inactive” throughout. Moreover, the call in assay [2] and in assay [10] was inactive.

As to `O=P1(NCCCl)OCCCN1CCCl` (centres undefined), the Potency result in [11], in [5], in [6], in assay [7], in assay [8] and in assay [3] was “inactive” throughout. Also, the Potency result in assay [4] was “inactive”. The compound was classed as inactive in assay [2] and in assay [10].

Take `O=[N+]([O-])c1cc([As](=O)(O)O)ccc1O`: the Potency entry in assay [1], in assay [5], in assay [6], in [7], in [8] and in [3] was “inactive” in each case. The Potency entry in [4] was “inactive”. In addition, the result in assay [2] and in [10] was inactive.

With `Clc1cccc(N2CCNCC2)c1`, the Potency result in assay [1], in assay [3] and in assay [4] was “inactive” in each case. For the same compound, the result in assay [2] and in assay [10] was inactive.

Turning to `CO[C@]12CC[C@@]3(C[C@@H]1[C@](C)(O)C(C)(C)C)[C@@H]1Cc4ccc(O)c5c4[C@@]3(CCN1CC1CC1)[C@H]2O5`, the Potency result in assay [1], in [3] and in [4] was “inactive” in each case. Further, the compound was classed as inactive in assay [2].

Take `O=C(NC(O)C(Cl)(Cl)Cl)NC(O)C(Cl)(Cl)Cl` (centres undefined): the Potency entry in assay [1], in [3] and in assay [4] was “inactive” each time. In addition, the outcome in assay [2] and in assay [10] was inactive.

For `Clc1ccc(COC(Cn2ccnc2)c2ccc(Cl)cc2Cl)cc1` (centres undefined), the Potency entry in assay [1], in assay [6], in assay [8], in assay [3] and in [4] was “inactive” in each case. Besides, the compound was classed as inactive in assay [2]. Moreover, in [7], the Potency was 25.1 µM (active).

Take `CNC(=O)c1ccc(N2C(=S)N(c3ccc(C#N)c(C(F)(F)F)c3)C(=O)C23CCC3)cc1F`: the Potency result in assay [11] and in assay [4] was “inactive” in each case. Further, the outcome in assay [10] was inactive.

For the compound `CCOP(=S)(OCC)Oc1cc(C)nc(C(C)C)n1`, the Potency result in assay [1], in [3] and in assay [4] was “inactive” each time. For the same compound, in [2], the compound was classed as inactive.

Turning to `CC(C)=CC1C(C(=O)OCc2cccc(Oc3ccccc3)c2)C1(C)C` (centres undefined), the Potency result in assay [1], in assay [5], in assay [6], in assay [7], in assay [8] and in [3] was “inactive” each time. Moreover, the Potency result in assay [4] is “inactive”. The outcome in assay [2] and in [10] was inactive.

Regarding `C=C(C)[C@H]1Cc2c(ccc3c2O[C@@H]2COc4cc(OC)c(OC)cc4[C@@H]2C3=O)O1`, the Potency result in assay [1], in assay [5], in assay [7], in [12] and in [4] was “inactive” in each case. In addition, the outcome in assay [2] and in [10] was inactive. The Potency in assay [3] was 0.316 µM (active).

Turning to `COC1(CS(=O)c2ccccc2)CCN(CCc2c[nH]c3ccc(F)cc23)CC1` (centres undefined), the Potency entry in assay [11] and in assay [4] was “inactive” throughout. Moreover, the result in assay [10] was inactive.

`CN(C)[C@@H]1C(=O)C(C(N)=O)=C(O)[C@@]2(O)C(=O)C3=C(O)c4c(O)cccc4[C@@](C)(O)[C@H]3C[C@@H]12`: the Potency entry in [11], in assay [5], in assay [6], in assay [7], in assay [8] and in [3] was “inactive” in each case. Further, the Potency entry in assay [4] is “inactive”.

For `CN(C)CCN(C)CCc1ccc(Cl)c(Cl)c1`, the Potency result in [11] and in [4] was “inactive” throughout. For the same compound, the outcome in assay [10] was inactive.

As for `O=C(O)C(=O)c1cn(Cc2ccccc2)c2ccc(-c3ccc(OC(F)(F)F)cc3)cc12`, the Potency result in [11], in assay [13] and in [4] was “inactive” each time. For the same compound, in [10], the result was inactive.

Turning to `COc1ccc2c(c1OC)CN1CCc3cc4c(cc3C1C2)OCO4` (centres undefined), the Potency entry in [1], in [3] and in assay [4] was “inactive” in each case. Also, the outcome in assay [2] was inactive.

Turning to `CC[N+]1(C)CCCC(OC(=O)C(O)(c2ccccc2)c2ccccc2)C1` (centres undefined), the Potency entry in [1], in [3] and in [4] was “inactive” each time. Also, the call in assay [2] was inactive.

As to `CCN(CC)CCOC(=O)C(O)(c1ccccc1)c1ccccc1`, the Potency result in assay [1], in assay [3], in assay [4], in assay [14] and in [15] was “inactive” each time. Moreover, the result in assay [2] was inactive. Moreover, the max response in assay [9] is 31.2% (inactive).

Take `COc1ccc(Cc2nccc3cc(OC)c(OC)cc23)cc1OC`: the Potency entry in [1], in assay [3] and in assay [4] was “inactive” throughout. Further, the result in [2] and in assay [10] was inactive. The Potency in assay [5] is 14.1 µM (active).

Take `CCOC(=O)C1(c2ccccc2)CCN(CCC(C#N)(c2ccccc2)c2ccccc2)CC1`: the Potency entry in [1], in [3] and in assay [4] was “inactive” throughout. Also, the compound was called inactive in [2].

Consider `Oc1ccccc1-c1ccccc1`, for which the Potency entry in assay [1], in assay [6], in assay [7], in assay [8], in assay [3] and in assay [4] was “inactive” in each case. Moreover, the outcome in assay [2] and in assay [10] was inactive.
